From PubChem BioAssay
This is one part of a sample in which hits are shown more often than they occur.
DT40 TDP1 no CPT = qHTS for Inhibitors of human tyrosyl-DNA phosphodiesterase 1 (TDP1): qHTS in cells in absence of CPT; DT40 Tdp1-/- hTDP1 cells, no CPT, ATP luminescence, 48 h; Potency, µM (doses to about 46.2 µM), for inactives: top-dose activity change, negative = growth inhibition, most hits filed as inhibitors; 420,000 tested, 15% active; AID 686978, 2013; note: potency is the fitted concentration of half-maximal effect; nearly all actives have a fitted effect of over 55% in size
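Readout: luminescence from CellTiter-Glo after 30 min in the dark at RT. Cells: DT40 Tdp1-/- with stable hTDP1, 400/well. Exposure: compounds alone, ≥48 hr, 37 °C.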
12-LOX inh = inhibitors of human 12S-lipoxygenase ALOX12 | purified 12hLO, xylenol orange hydroperoxide absorbance | Potency, µM (titrated, usually from 108 µM), inactives show top-dose activity change, negative = inhibition, actives largely listed as inhibitors | 580,000 tested, 1.1% active | AID 1671190; note: potency is the fitted concentration of half-maximal effect
Target sequence (P18054 whole entry, looked up): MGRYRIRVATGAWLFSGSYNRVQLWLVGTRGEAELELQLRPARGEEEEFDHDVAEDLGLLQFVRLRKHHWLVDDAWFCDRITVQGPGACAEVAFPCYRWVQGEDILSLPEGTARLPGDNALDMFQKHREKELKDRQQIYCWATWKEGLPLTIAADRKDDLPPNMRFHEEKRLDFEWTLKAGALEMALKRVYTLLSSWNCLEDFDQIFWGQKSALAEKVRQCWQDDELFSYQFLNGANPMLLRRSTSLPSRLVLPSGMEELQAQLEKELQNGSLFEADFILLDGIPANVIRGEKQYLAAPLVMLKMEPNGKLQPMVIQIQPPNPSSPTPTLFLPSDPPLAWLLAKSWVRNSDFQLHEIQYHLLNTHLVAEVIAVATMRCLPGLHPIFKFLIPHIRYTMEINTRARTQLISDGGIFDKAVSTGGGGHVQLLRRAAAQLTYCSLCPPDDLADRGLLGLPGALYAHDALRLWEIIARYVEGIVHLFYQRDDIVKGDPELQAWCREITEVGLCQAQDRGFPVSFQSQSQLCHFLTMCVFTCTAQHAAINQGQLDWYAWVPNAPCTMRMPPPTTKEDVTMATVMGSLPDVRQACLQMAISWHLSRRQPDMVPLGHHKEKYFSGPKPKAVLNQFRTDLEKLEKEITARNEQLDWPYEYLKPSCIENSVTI
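Purified human 12hLO at 150 nM in 25 mM Hepes, 0.01% Triton X-100, pH 7.0, preincubated 15 min at room temperature with compound. Reaction started with 40 uM arachidonic acid, 30 min at room temperature. Hydroperoxide measured by Fe-xylenol orange, 573/405 nm absorbance ratio.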
IL1B secr inh = blocks inflammasome-driven IL-1 beta release. THP-1 LPS/ATP IL-1B secretion, AlphaLISA, 16 h; stronger effect = lower value. activity change, % at 57.5 µM. 360,000 tested, 4.7% active; in the data active = activity change below about -50%; inconclusive = mostly about -30% to -49%
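THP-1 cells pretreated 1 hr with compounds (up to 57.5 uM final), then stimulated with LPS (250 ng/mL final) plus ATP (1.25 mM final); secreted IL-1B measured by AlphaLISA after 16 hr, decreased signal indicating inhibition.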
HT1080NT lethal = kills 2HG-producing HT-1080-NT fibrosarcoma cells; HT-1080-NT fibrosarcoma viability, CellTiter-Glo ATP luminescence, 48 h; Potency, µM (doses to about 46.1 µM), for inactives: at the top dose activity, negative = less viability, hits mostly cytotoxic; 360,000 tested, 1.6% active; AID 686970;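 note: NT is the 2HG producing partner of a matched IDH1 knockdown line; potency is the fitted concentration of half-maximal effect; 0% = DMSO-treated cells and -100% = media-only wells without cells; nearly all actives have a fitted effect of over 55% in size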
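Fibrosarcoma NT cells, 750 per well in 5% FBS RPMI, were exposed to compound for 48 hours. Viability: CellTiter-Glo luminescence.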
HT1080 IDH1KD tx = kills HT-1080 cells with IDH1 knockdown. AID 686971. Potency, µM (doses to about 46.1 µM), for inactives: at the highest dose activity, negative = toxicity, actives largely listed as cytotoxic. 360,000 tested, 2% active. HT-1080 IDH1 knockdown viability, ATP luminescence, 48 h;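 note: potency is the fitted concentration of half-maximal effect; 0% = DMSO wells and -100% = cell-free medium wells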
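% activity derives from luminescence (CellTiter-Glo), normalised to DMSO and no-cell wells. HT-1080-IDH1KD cells, 750/well, had 48 h compound exposure at 37 °C.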
TDP1 cell CPT = growth inhibition of DT40 Tdp1-/-;hTDP1 cells with camptothecin (screen for TDP1 inhibitors); Potency, µM (titrated, usually from 46.2 µM), for inactives: at the top dose activity change, negative = growth inhibition, hits mostly inhibitors; 420,000 tested, 12% active; AID 686979; chicken DT40 Tdp1-/-;hTDP1 cells + 20 nM CPT, ATP luminescence, 48 h; note: potency is the fitted concentration of half-maximal effect; nearly all actives have a fitted effect of over 55% in size
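Chicken DT40 Tdp1-/- cells complemented with human TDP1, 400 cells/well, exposed to compounds plus 20 nM camptothecin for at least 48 h at 37 C; viability read as ATP content by CellTiter-Glo luminescence.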
* marks the source's active call; other numbers are inactive results; ? = inconclusive; / = not tested or not shown; [ ] = another dose, or the depositor's remark. Unless noted, calls come from the whole dose curve; as a rule, active = well fitted curve in the direction sought with a large enough effect; inconclusive = small, poorly fitted or top-dose-only effect, or another doubt; inactive = no such curve, though single readings can be large; an effect the other way counts as inactive or inconclusive. Unless noted, % is set by controls: 0 for no effect and ±100 for the full control effect.

SMILES	DT40 TDP1 no CPT	12-LOX inh	IL1B secr inh	HT1080NT lethal	HT1080 IDH1KD tx	TDP1 cell CPT
OC1CN=C2CCCc3c2n(c2ccc(Cl)cc32)C1 (stereo unspecified)	-23%	-29%	?	-30%	-13%	-8%
COC(=O)c1c(-c2ccc(Cl)cc2)noc1N1CCN(c2ccc(OC)cc2)CC1	26µM*	-3%	/	/	/	23µM*
CC1CCN(c2ccc3c(c2)S(=O)(=O)c2cccc(C(=O)NCc4cccc(F)c4)c2C3=O)CC1	18µM*	-2%	8	-3%	-1%	?
N#CC1=C(SCC(=O)NC23CC4CC(CC(C4)C2)C3)NC(=O)C(C#N)C12CCCCC2 (stereo unspecified)	23µM*	?	?	?	?	18µM*
COc1ccc(OCC(=O)Nc2ccc3c(c2)nc(CCNC(=O)c2ccco2)n3C)cc1	5%	-13%	/	/	/	-5%
Cc1ccc(Cl)cc1N1CCN(CC(=O)NC2CC2)CC1	/	7%	/	/	/	/
CC1=CN2C(=N)/C(=C/c3ccc([N+](=O)[O-])o3)C(=O)N=C2S1	1.3µM*	45µM*	-104*	?	?	0.65µM*
O=C1C(c2ccc(F)cc2)N(Cc2ccccc2Cl)C(=O)CN1C1CCCCC1 (stereo unspecified)	21µM*	-14%	/	/	/	23µM*
Cc1cc2c(cc1C)N(C(=O)CSC1=NCCS1)C(C)(C)c1ssc(=S)c1-2	?	?	-50*	-28%	?	?
O=c1c2ccccc2nnn1COc1cccc(Cl)c1	18µM*	0%	-19	10%	6%	-29%
CCc1nc([C@H]2CN(C)C[C@@H]2C(=O)NCC23CCCN2CCC3)c(C)[nH]1	/	5%	/	/	/	/
COc1ccc(Cl)cc1NC(=S)NCCO	-11%	-21%	-2	5%	-1%	32%
NC(=S)N/N=C/c1cc([N+](=O)[O-])ccc1OCCOc1ccccc1	-30%	0%	14	-2%	-1%	-16%
Cc1cccc(/C=C(/C#N)C(=O)c2c(C)[nH]c3ccccc23)c1	/	13%	/	/	/	/
CCCCC(=O)Oc1ccc(C2C3=C(CC(C)(C)CC3=O)OC3=C2C(=O)CC(C)(C)C3)cc1OC	/	9%	/	/	/	/
COc1ccc(-n2nnnc2SCC(=O)Nc2ccc3c(c2)OCCO3)cc1OC	9.2µM*	-13%[57.4 µM]	0	-27%	-4%	?
Cc1cc(=O)oc2c(C)c(OCC(=O)NCCN(C)C)ccc12	/	4%	/	/	/	/
CCOC(=O)C1(C)CCN1C(=O)c1ccc(C)cc1 (stereo unspecified)	-7%	-12%	24	12%	?	-1%
Cc1ncc(CO)c(/C=N/NC(=S)Nc2ccc(C(C)C)cc2)c1O	21µM*	0%	166	3%	?	15µM*
Cc1ccc(N2C(=O)c3ccccc3C2C(=O)c2cc(C)ccc2O)cc1 (stereo unspecified)	?	?	?	-28%	-28%	?
CCCCOC(=O)c1cccc(NC(=O)c2cc3ccccc3o2)c1	5.2µM*	-17%	/	/	/	13µM*
c1cncc(CNc2nc(-c3cccnc3)nc3ccccc23)c1	0%	?	-5	1%	-12%	?
Cn1c(=S)oc2ccccc21	-5%	242%	3	15%	10%	24%
Cc1cccc(C(=O)OCc2cc(=O)n3c(C)csc3n2)c1	/	-28%	/	/	/	/
c1ccc2c(CCNc3ccc(Nc4ccncc4)cc3)c[nH]c2c1	/	-11%[57.4 µM]	/	/	/	/
SMILES	DT40 TDP1 no CPT	12-LOX inh	IL1B secr inh	HT1080NT lethal	HT1080 IDH1KD tx	TDP1 cell CPT
COc1ccccc1-n1cnnc1SCC(=O)c1ccc2c(c1)CCCC2	/	13%	/	/	/	/
COC(=O)CCC/C=C1/SCC(NC(=O)c2ccccc2)C1=O (stereo unspecified)	16µM*	-23%	3	-3%	-4%	26µM*
COc1cccc(C(C)NC(=O)Cc2ccccc2C)c1 (stereo unspecified)	/	8%	/	/	/	/
O=C(NC(=S)Nc1cccc(NC(=O)c2ccccc2)c1)c1cccc([N+](=O)[O-])c1	-22%	28µM*	-6	6%	13%	?
COCCNC(=S)N(CCc1c(C)[nH]c2ccc(F)cc12)Cc1ccc(C)cc1	18µM*	0%	-73*	?	?	?
O=C(N[C@@H]1CN(C(=O)c2[nH]nc3c2CCc2ccccc2-3)CC[C@@H]1CO)c1ccccc1	/	30%	/	/	/	/
Cc1cc(NC(=O)C(C)C)cc(-c2nc3ncccc3o2)c1O	13µM*	-8%	/	/	/	?
CC1=CC(C)(C)N(S(=O)(=O)c2ccc(F)cc2)c2ccccc21	?	0%	64	11µM*	?	26µM*
OCCCn1c(CCNc2nc(-c3ccc(F)cc3)cs2)nc2cc(C(F)(F)F)ccc21	?	-5%	-69*	-15%	-10%	?
COc1ccc(N2C(=O)[C@@H]3C[C@H]2CN3Cc2cccn2-c2ccccn2)cc1Cl	-27%	10%	/	/	/	1%[9.04 µM]
O=S(=O)(c1cc(Cl)ccc1Cl)N1CCc2ccccc21	?	0%	24	8%	2%	?
COc1ccccc1CC(=O)Nc1ccc(S(=O)(=O)N2CCCCC2)cc1	?	-20%	-17	0%	-4%	-19%
CCCOc1ccc(C(=O)Nc2ccc3c(c2)OCO3)cc1	13%	-4%	-2	-4%	?	3%
C[C@@H]1CN(C(=O)c2ccco2)C[C@H]1c1nc(-c2ccccc2)no1	/	-6%	/	/	/	/
N=C1SC(CC(=O)Nc2ccc([N+](=O)[O-])cc2)C(=O)N1c1ccccc1 (stereo unspecified)	?	?	-73*	-21%	?	0%
C[C@]1(NC(=O)c2cnccn2)OC[C@@H]2CC[C@H](C(=O)NCc3ccc(OC(F)(F)F)cc3)N2C1=O	/	1%	/	/	/	/
